POLH inh = DNA polymerase eta (human) inhibition; Potency, µM (highest dose often 114 µM), inactives show at the top dose activity change, negative = inhibition, hits mostly inhibitors; 390,000 compounds, 1.2% hits; AID 588591; recombinant Pol eta, fluorescent DNA replication assay; note: potency is the fitted concentration of half-maximal effect; % is set by controls: 0 for no effect and ±100 for the full control effect
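Pol eta at 10 nM preincubated with compounds 15 min at room temperature; reaction started with fluorescent substrate (50 nM final) and read kinetically at 0 and 10 min.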
WRN helicase inh = blocks human WRN helicase. Q14191. 360,000 compounds, 0.46% hits. WRN helicase unwinding, fluorescent forked duplex, kinetic. Potency, µM (highest dose often 114 µM), for the others: at the highest dose activity change, negative = inhibition, hits mostly inhibitors; note: potency is the fitted concentration of half-maximal effect; % is set by controls: 0 for no effect and ±100 for the full control effect; nearly all actives have a fitted effect of over 55% in size
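Enzyme (20 nM final) and test compound sit together 15 min at room temperature before substrate addition. Substrate is a single-forked duplex oligonucleotide (100 nM) labelled with fluorophore and quencher, with 2 mM ATP; helicase unwinding raises red fluorescence, read kinetically.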
Pol beta inh = blocks human DNA polymerase beta activity. P06746. Pol beta primer extension/strand displacement, fluorescence kinetic. Potency, µM (doses to about 114 µM), for inactives: at the highest dose activity change, negative = inhibition, usual class: inhibitors. 340,000 compounds, 1.3% hits; note: potency is the fitted concentration of half-maximal effect; % is set by controls: 0 for no effect and ±100 for the full control effect
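Curves were derived by four-parameter Hill fits of normalized qHTS data. The kinetic fluorescent primer-extension read was taken at 0 and 10 min after 50 nM substrate, following a 15 min room-temperature preincubation of 10 nM enzyme with compounds.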
Pol kappa inh = inhibitors of human DNA polymerase kappa | 400,000 compounds, 0.53% hits | purified Pol kappa, fluorescent DNA synthesis assay, 10 min | Potency, µM (titrated, usually from 107 µM), for the others: at the top dose activity, negative = inhibition, actives largely listed as inhibitors | AID 588579 | Q9UBT6; note: potency is the fitted concentration of half-maximal effect; % is set by controls: 0 for no effect and ±100 for the full control effect
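Here, compound and 10 nM enzyme are combined for 15 min at room temperature; adding 50 nM substrate (final) starts DNA synthesis, tracked by fluorescence at 0 and 10 min against buffer-only wells.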
POLI inh = blocks human DNA polymerase iota activity. 390,000 compounds, 1% hits. Potency, µM (series often up to 115 µM), inactives show at the highest dose activity, negative = inhibition, actives largely listed as inhibitors. Q9UNA4. AID 588590. Pol iota fluorescent replication assay, 10 min; note: potency is the fitted concentration of half-maximal effect
Target sequence (Q9UNA4 whole entry, looked up): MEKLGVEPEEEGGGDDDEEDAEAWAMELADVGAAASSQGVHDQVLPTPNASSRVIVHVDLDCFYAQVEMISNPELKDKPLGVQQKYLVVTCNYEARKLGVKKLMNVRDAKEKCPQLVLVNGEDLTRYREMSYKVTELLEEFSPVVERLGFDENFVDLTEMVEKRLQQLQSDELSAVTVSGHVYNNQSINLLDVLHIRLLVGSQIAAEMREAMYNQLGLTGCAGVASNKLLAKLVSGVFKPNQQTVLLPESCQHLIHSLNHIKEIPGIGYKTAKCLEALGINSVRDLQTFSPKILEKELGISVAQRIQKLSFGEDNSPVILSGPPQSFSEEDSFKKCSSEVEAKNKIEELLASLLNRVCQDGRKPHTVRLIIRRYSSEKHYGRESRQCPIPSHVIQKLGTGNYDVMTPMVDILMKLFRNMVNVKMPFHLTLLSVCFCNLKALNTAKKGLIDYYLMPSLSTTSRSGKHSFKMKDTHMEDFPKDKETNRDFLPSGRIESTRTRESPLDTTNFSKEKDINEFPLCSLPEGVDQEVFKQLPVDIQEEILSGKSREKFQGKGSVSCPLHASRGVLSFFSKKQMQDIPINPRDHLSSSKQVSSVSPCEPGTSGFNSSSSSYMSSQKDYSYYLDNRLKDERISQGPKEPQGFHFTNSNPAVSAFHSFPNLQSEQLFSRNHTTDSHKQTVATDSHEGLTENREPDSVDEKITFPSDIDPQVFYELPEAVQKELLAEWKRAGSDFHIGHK
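Pol iota at 10 nM preincubated 15 min with compounds at room temperature; reaction started with fluorescent substrate, 50 nM final. Fluorescence read kinetically at 0 and 10 min; buffer-only wells as negative control.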
PI5P4Ka inh = blocks human PI5P4K alpha kinase activity; PI5P4Kalpha enzyme, ADP-Glo luminescence, 60 min; hits give low values; 330,000 compounds, 1.2% hits; max response, %; P48426; active = max response of -50% or lower; inconclusive = between -30% and -50%; inactive = -30% or higher; note: value at the top dose of about 77 µM; % is set by controls: 0 for no effect and ±100 for the full control effect
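ADP-Glo luminescence end-point read after a 60 min room-temperature kinase reaction of PI5P4Kalpha plus substrate, initiated with ATP at 5 microM final. Buffer: 0.038 M HEPES pH 7.4, EGTA, 0.1% CHAPS, 5% DMSO.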
Numbers without * were called inactive; ? = inconclusive; . = no result shown; ! = repeats disagree; [ ] = remark or other dose. Sampled rows, rich in hits. Any-hit rate of the full collection: about 2.8%. Unless noted, calls come from the whole dose curve; as a rule, active = well fitted curve in the direction sought with a large enough effect; inconclusive = small, poorly fitted or top-dose-only effect, or another doubt; inactive = no such curve, though single readings can be large; an effect the other way counts as inactive or inconclusive.

SMILES	POLH inh	WRN helicase inh	Pol beta inh	Pol kappa inh	POLI inh	PI5P4Ka inh
CCc1nnc2c(NCc3ccccc3OC)nc3ccccc3n12	-9%	.	18%	4%	20%	.
COc1ccccc1/C=C1\SC(=S)N(C(C(=O)O)c2ccccc2)C1=O (centres undefined)	-18%	-5%	-23%	-5%	14%	5
C=CCn1c2ccccc2c(=O)c2cc(C#Cc3ccsc3)ccc21	.	.	5µM*	.	.	.
CCOC(=O)c1ccc(N2C(=O)c3[nH]nc(-c4ccc(C)cc4)c3C2c2cccs2)cc1 (centres undefined)	0%	.	21%	-13%	-6%	.
COc1ccc(NC(=O)c2ccc3c(SCC(=O)O)c4c(nc3c2)CCCC4)cc1OC	-10%	.	3%	-6%	2%	.
O=C(O)CC1S/C(=N/N=C/c2ccc(-c3ccc(Cl)cc3[N+](=O)[O-])o2)NC1=O (centres undefined)	?	?	?	?	?	-52*
Oc1c(N=Nc2ccc(F)cc2)ccc2ccccc12	-5%	-29%	15%	-15%	52%	-1
CCN(CC)S(=O)(=O)c1nnc(NC(=O)COc2ccccc2F)s1	.	.	-26%	-27%	-6%	.
COc1ccc(/C=C/c2ccc3ccccc3[n+]2C)cc1OC	-2%	-20%	28µM*	?	-87%	-2
Cc1cn2c(N)c(C=C3C=C(Cl)C(=O)C(Cl)=C3)c(=O)nc2s1	?	-7%	-24%	-5%	41%	-78*
COc1cccc(C(=O)Nc2cc(-c3ccccc3)no2)c1	-6%	.	7%	9%	-6%	.
CCCC(=O)OCc1cnc(C)c2oc(=O)c(C(=O)Nc3cccc(C(F)(F)F)c3)cc12	-15%	.	28%	-6%[60.1 µM]	70%	.
Cc1c(C(=O)N2CCN(c3ccccn3)CC2)cccc1[N+](=O)[O-]	-10%	-4%	26%	-13%	159%	-8
Cc1cccc(C(=O)OCc2cc(=O)n3nc(-c4cccs4)sc3n2)c1	?	.	20µM*	?	89µM*	.
N#CC1=C(N)SC(N)=C(C#N)C1c1ccc([N+](=O)[O-])cc1	-2%	-33%	1%	-6%	?	-84*
COc1ccc(-[n+]2c(C)cc(/C=C3\Sc4ccccc4N3C)cc2C)cc1	-19%	?	35µM*	-5%[60.1 µM]	24%	-6
CCc1ccc2[nH]c(=O)c(CN(Cc3ccccc3)Cc3nnnn3Cc3ccco3)cc2c1	-23%	-9%	2%	-11%	?	6
Cc1cc2sc3ccccc3c(=O)c2c(C)c1O	-17%	-12%	50µM*	-12%	?	2
CCCCN(C(=O)c1cc(-c2ccco2)nc2ccccc12)c1c(N)n(CCCC)c(=O)[nH]c1=O	50µM*	?	.	79µM*	18µM*	-57*
CC(C)c1ccc(OCC(=O)Nc2ccc(S(=O)(=O)Nc3ncccn3)cc2)cc1	-7%	.	6%	1%	-15%	.
O=C(N/N=C/c1ccc(N2CCOCC2)cc1)c1ccc(NS(=O)(=O)c2cccs2)cc1	-8%	-11%	0%	-9%	28%	9
O=C(Nc1ccc([N+](=O)[O-])cc1)Nc1cnccn1	-9%	-3%	40µM*	-7%	11%	2
COc1ccc(/C=N\NC(=O)COc2ccc(Cl)cc2Cl)c(C(=O)O)c1OC	-25%	-5%	2%	-4%	149%	6
O=C(N/N=C/c1ccc(F)cc1)c1ccc(Br)cc1	-16%	-12%	32µM*	-8%	-11%	.
COc1cccc(CNC(=O)c2cc(C)nc3c2c(C)nn3-c2ccc(C)cc2)c1	-20%	.	-3%	1%	5%	.
SMILES	POLH inh	WRN helicase inh	Pol beta inh	Pol kappa inh	POLI inh	PI5P4Ka inh
C=CCn1c(NS(=O)(=O)c2ccccc2)c(S(=O)(=O)c2ccc(C)cc2)c2nc3ccccc3nc21	89µM*	-14%	?	5%	3.2µM*	7
CCCCCN(CCCCC)c1ccc(/C=C/c2ccnc3ccccc23)cc1	.	.	.	-11%	-23%	.
NC(=O)c1ccc(Oc2ccc3ccc(=O)oc3c2)c([N+](=O)[O-])c1	28µM*	-15%[11.6 µM]	?	?	?	?
COc1cc(/C=C2\CC/C(=C\c3ccc(OCCO)c(OC)c3)C2=O)ccc1OCCO	?	-21%[57.1 µM]	2.5µM*	-36%	7.1µM*	1
COc1ccc(NC(=O)C(CC(C)C)NS(=O)(=O)c2ccc3c(c2)oc(=O)n3C)cc1Cl (centres undefined)	-11%	.	?	-12%	3%	.
Cc1cc(=O)oc2cc(OCC(=O)N3CCN(c4ccc(F)cc4)CC3)ccc12	-7%	-4%[11.6 µM]	20%	?	40µM*	3
Cc1ccc(C)c(CN2C(=O)c3ccccc3Sc3ccc(C(=O)NC4CCCC4)cc32)c1	-19%	.	16%	-6%[60.1 µM]	8%	.
Cc1ccc(NC(=O)c2cc(S(=O)(=O)N3CCCC(C)C3)cn2C)c(Br)c1 (centres undefined)	-10%	.	0%	-12%[60.1 µM]	-8%	.
S=C(Nc1ccc(N2CCOCC2)cc1)Nc1ccc2nc(-c3ccco3)c(-c3ccco3)nc2c1	?	-35%[11.6 µM]	2%	?	2µM*	-78*
CCC(CC)C(=O)Nc1ccc2nc(SCC(=O)N3CCOCC3)sc2c1	-16%	.	2%	-18%	20%	.
Cc1c(Cl)cccc1-n1ncc(C(=O)NCc2cccs2)c1C1CCN(C(=O)OC(C)(C)C)CC1	-23%	.	20%	-6%	0%	.
Cc1nc2c(C(=O)NCCC(C)C)c[nH]n2c(=O)c1Cc1ccccc1F	-3%	-9%[57.1 µM]	71µM*	-12%	?	.
O=C(Nc1ccc2nc(SCC(=O)N3CCCC3)sc2c1)c1ccccc1	-6%	.	26%	-10%	23%	.
O=C(CSc1nnc(-c2cccc(F)c2)c(-c2cccc(F)c2)n1)NC1CCCCC1	3%	.	30%	-1%[60.1 µM]	14%	.
O=C(CSc1nc2cc(Cl)ccc2s1)c1ccco1	-7%	-9%	-1%	-21%	62%	.
O=c1c2cc(F)ccc2sn1-c1ccccc1Cl	0%	3%	.	.	.	-84*

Compound activity from PubChem.
